Reference: PubChem BioAssay (NCATS)
Several values for one entry are separate records, joined by “and”; a condition that tells them apart may be missing. Equal entries are not always repeated. Results filed as inconclusive are left out. Entries that show only a call come without a potency. Activity calls are given as the source filed them. Calls come from the whole dose curve; as a rule, active = well fitted cell-killing curve with a large enough effect; inconclusive = small, poorly fitted or top-dose-only effect, or effect the other way; inactive = no such curve, though single readings can be large or run the other way.

Key:
[1] = Viability qHTS for spleen associated tyrosine kinase inhibitor (SYKi) naive MV4-11 cells (AID 1963823); note: nearly all actives have a fitted effect of over 40% in size
Summary of the method: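 SYKi-naive MV4-11 AML cells, 500 per well, were exposed to library compounds for 72 hr at 37 C, 5% CO2. Viability was then read by CellTiter-Glo luminescence after 10 min at room temperature.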

[2] = Viability qHTS for spleen associated tyrosine kinase inhibitor (SYKi) drug resistant MV4-11 cells (AID 1963824); note: nearly all actives have a fitted effect of over 35% in size
Summary of the method: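 SYK-inhibitor-resistant MV4-11 AML cells were seeded at 500 per well onto compound and cultured 72 hours (37 °C, 5% CO2). CellTiter-Glo was then added, and after 10 min at room temperature, luminescence gave viability.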
Potency is the fitted concentration of half-maximal effect.

COc1cc([C@H]2c3cc(O)c(OC)cc3C[C@@H](CO[C@@H]3O[C@H](CO)[C@@H](O)[C@H](O)[C@H]3O)[C@@H]2CO)ccc1O
Potency [1]: inactive
Potency [2]: inactive

COc1ccc2c(c1)[C@@H]1C[C@]1(C(=O)N1[C@@H]3CC[C@H]1CN(C)C3)Cn1c-2c(C2CCCCC2)c2ccc(C(=O)NS(=O)(=O)N(C)C)cc21
Potency [1]: 11.6 µM (active)
Potency [2]: 7.31 µM (active)

Cc1ncc(NC(=O)c2ccc(CN3CCN(C)CC3)c(C(F)(F)F)c2)cc1Nc1nccc(-c2cccnc2)n1
Potency [1]: 920 nM (active) and 1.66 µM (active)

C/C=C(/C=C(C)/C=C/C=C/C=C(\C)C(=O)C12OC1C(O)(CCO)NC2=O)C(=O)OC (stereo unspecified)
Potency [1]: 8.93 µM (active)
Potency [2]: 11.2 µM (active)

CC1(C)CC[C@]2(C(=O)O)CC[C@]3(C)C(=CCC4[C@@]5(C)CC[C@H](O[C@@H]6O[C@H](CO)[C@@H](O)[C@H](O)[C@H]6O[C@@H]6O[C@H](CO)[C@@H](O)[C@H](O)[C@H]6O)[C@@](C)(CO)C5CC[C@]43C)[C@@H]2C1 (stereo partly specified)
Potency [1]: inactive
Potency [2]: inactive

CN(C)CCn1cc(S(=O)(=O)c2cccc(F)c2)c2cccnc21
Potency [1]: inactive
Potency [2]: inactive

Nc1nc(COC(=O)c2ccc([N+](=O)[O-])cc2)nc(Nc2ccccc2)n1
Potency [1]: inactive
Potency [2]: inactive

C=C[C@@](C)(O)CC/C=C(\C)C(=O)O[C@@H]1[C@@H]2O[C@]2(C)[C@H]2[C@H](O[C@@H]3O[C@H](CO)[C@@H](O)[C@H](O)[C@H]3O)OC=C[C@@]12O
Potency [1]: inactive
Potency [2]: inactive

CC(=O)Nc1cccc2c1c(Sc1ccc(Cl)cc1)c(C)n2CC(=O)O
Potency [1]: inactive
